Rows were chosen to be rich in hits. Some 21% of all compounds tested hit in one or more screens of this group.
Pf growth 48h – inhibits P. falciparum growth in the first generation, 48 h; P. falciparum luciferase growth in erythrocytes, 48 h; AID 504832; Potency, µM (doses to about 28.7 µM), actives largely listed as inhibitors; 310,000 tested, 5.9% active
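Here the parasites carry a stable luciferase gene and grow inside erythrocytes in Albumax-based RPMI medium with compound for one erythrocytic cycle. Activity is scored as loss of luminescent signal.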
Pf growth 96h – P. falciparum growth inhibition at 96 hour, primary screen for plastid delayed-death inhibitors; P. falciparum luciferase reporter growth, 96 h; Potency, µM (doses to about 28.7 µM), hits mostly inhibitors; 320,000 tested, 6.9% active
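Two parasite generations (96 h, 37 C, 5% CO2) of compound exposure in infected erythrocytes (0.05% parasitemia, 2% hematocrit). Luciferase-reporter P. falciparum; decreased luminescence indicates inhibited growth, aimed at apicoplast-acting delayed death.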
Cycloheximide cs – affects cycloheximide protein synthesis inhibition readout, counter-screen | max response, % | AID 2314 | 300,000 tested, 12% active | cell reporter, cycloheximide protein synthesis inhibition counterscreen; in the data active means max response mostly above about 13%, no sharp cut-off; inactive means mostly below about 14%; further: read at 38.3 µM for the half of the compounds with a filed dose
NS1 inh – influenza NS1 inhibition; AID 2326; 270,000 tested, 0.4% active; Potency, µM (series often up to 46.1 µM); calls by dose curve; further: actives are rising curves; nearly all actives have a fitted effect of over 50% in size
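Growth recovery, yeast-based: influenza A NS1 expressed in S. cerevisiae causes slow growth, and suppressors are detected by OD600. The parent strain without NS1 is used as positive control.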
Shiga inhibitor – blocks Shiga toxin action in Vero cells; Vero cells, Shiga toxin protein synthesis inhibition reporter; inhibition, % at 38.7 µM; 290,000 tested, 9.2% active; AID 2315; in the data active means inhibition mostly above about 28%, no sharp cut-off; inactive means mostly below about 43%
Sm TGR inh – inhibitors of Schistosoma mansoni thioredoxin glutathione reductase; Potency, µM (highest dose often 114 µM), actives largely listed as inhibitors; AID 485364; purified TGR, DTNB reduction, TNB absorbance 405 nm; 360,000 tested, 3% active; Q962Y6; further: nearly all actives have a fitted effect of over 60% in size
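Kinetic colorimetric format: TGR-catalysed, NADPH-driven DTNB reduction monitored via TNB absorbance. Enzyme dispensed at 20 nM; compound exposure 15 min at room temperature before reaction start.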
Each line names hits and unclear results; the compound was inactive in the other large screens; ! = not confirmed by another sample. Unless noted, the call rests on the fitted dose curve; in most records, active means well fitted curve in the direction sought with a large enough effect; inconclusive means small, poorly fitted or top-dose-only effect, or another doubt; inactive means no such curve, though single readings can be large; an effect the other way counts as inactive or inconclusive.

CCOc1ccc(C/C(N)=N/n2cnnc2)cc1	none (no result: Pf growth 96h)
O=C(COc1ccc(/C=C2/NC(=O)NC2=O)cc1)Nc1ccc(F)cc1	Pf growth 48h inconclusive
Cc1cc(C)n(CC(C)NC(=O)c2cc(COc3ccc(F)c(F)c3)on2)n1 (configuration not stated)	Pf growth 96h inconclusive, Cycloheximide cs 19, Shiga inhibitor 28
O=C(O)C1C2CCCCC2=C2CCCCC2C1C(=O)c1ccccc1 (configuration not stated)	none
COc1cccc(Oc2cncnc2-c2ccc(OC)cc2O)c1	Pf growth 48h 5.2µM
C=CCn1c(C)cc(C(=O)COC(=O)/C=C/c2ccc(OC)cc2)c1C	none (no result: NS1 inh)
O=C(NCCc1nccs1)C1CCC(=O)N(Cc2cccc(C(F)(F)F)c2)C1 (configuration not stated)	Pf growth 48h inconclusive
CC1=CC2/C=C(\C)CCC(O)C(O)/C=C/C(=O)C23C(=O)NC(CC(C)C)C3C1C (configuration not stated)	Pf growth 48h inconclusive, Sm TGR inh 4µM
Cn1cnc(S(=O)(=O)N2CCCC(C(=O)NCc3ccccc3)C2)c1 (configuration not stated)	none (no result: Pf growth 48h, Pf growth 96h, Cycloheximide cs, NS1 inh, Shiga inhibitor)
COc1ccc(Cl)cc1NC(=O)CSc1cn(CC(=O)N2CCCCCC2)c2ccccc12	none (no result: Pf growth 48h, Pf growth 96h, Cycloheximide cs, NS1 inh, Shiga inhibitor)
CCN(C(=O)COC(=O)c1cccnc1Nc1cccc(C(F)(F)F)c1)C1CCS(=O)(=O)C1 (configuration not stated)	Cycloheximide cs 42, Shiga inhibitor 51
CC(=O)Oc1ccc2cc(-c3nc4ccccc4n3C)c(=O)oc2c1	Shiga inhibitor 75 (no result: Pf growth 96h)
COC(=O)c1ccc(CSc2nc3sc(C)c(C)c3c(=O)[nH]2)cc1	none
CCOC(=O)N1CCC(NC(=O)Cc2ccccc2)CC1	none
O=C(Nc1cnccn1)c1ccncc1	none
O=C(NCCc1c[nH]c2ccccc12)c1cnccn1	Shiga inhibitor 38.3 (no result: NS1 inh)
Cc1cc(C)[n+](C)n1CC(O)Cn1c2ccccc2c2ccccc21 (configuration not stated)	Pf growth 48h 0.59µM (no result: NS1 inh)
CC(C)(C)n1ncc2c(=O)n(CC(=O)Nc3ccc4c(c3)OCO4)cnc21	Pf growth 96h inconclusive
CN(C)CCN(C(=O)c1ccc(N2C(=O)CCC2=O)cc1)c1nc2cc3c(cc2s1)OCO3	Sm TGR inh 20µM (no result: NS1 inh)
CN(C)c1cccc(C(=O)NCc2ccccc2Cl)c1	Cycloheximide cs 19
CC(C)c1ccc(NC(=O)Cn2nnc(C(=O)NCc3ccc(Cl)cc3)c2N)cc1	none (no result: Pf growth 48h, Pf growth 96h, Cycloheximide cs, NS1 inh, Shiga inhibitor)
COc1ccc(C(=O)Nc2nccs2)cc1[N+](=O)[O-]	Cycloheximide cs 27
CCOCCCNc1ccc(-c2ccccc2)nn1	Cycloheximide cs 27, Shiga inhibitor 109
CCc1nc(SCC(=O)c2ccc(Cl)s2)c2oc3ccccc3c2n1	Cycloheximide cs 46, Shiga inhibitor 89
O=Cc1ccccc1OCCOc1ccccc1C=O	Cycloheximide cs 34.4, Shiga inhibitor 52.2
CCOC(=O)c1cc(-c2ccc(N)cc2)sc1N	Cycloheximide cs 54, Shiga inhibitor 66
O=C(NC(=S)Nc1ccccc1Cl)C1CC1	Pf growth 96h inconclusive, Cycloheximide cs 44.8, Sm TGR inh 44.7µM
CC(C)(C)c1ccc(C(=O)NC(=S)Nc2sc3c(c2C#N)CCC3)cc1	Cycloheximide cs 12, Shiga inhibitor 18
CCOC(=O)C1=C(COC(=O)/C=C/c2ccccc2)NC(=O)NC1C (configuration not stated)	none (no result: Cycloheximide cs, NS1 inh, Shiga inhibitor)
CCN(CC)S(=O)(=O)c1ccc(C)c(NC(=O)CNc2cccc(S(=O)(=O)N3CCCC3)c2)c1	Pf growth 48h 12µM (no result: Cycloheximide cs, NS1 inh, Shiga inhibitor)
CC(=O)NCCC(=O)N1CCc2c([nH]c3ccccc23)C1c1cccc(C)c1 (configuration not stated)	Pf growth 96h inconclusive, Cycloheximide cs 19
O=C(O)CCSc1ccc2ccccc2n1	Shiga inhibitor 29.9!, Sm TGR inh inconclusive
COc1ccc(N=Cc2c(O)n(C)c(=O)n(C)c2=O)cc1	none
CCOc1ccc(-c2cc(C(=O)N3CCCC3)c3ccccc3n2)cc1	none
CC(=O)N1c2ccccc2NC2=C(C(=O)CCC2)C1c1ccco1 (configuration not stated)	Pf growth 48h inconclusive, Sm TGR inh 35µM (no result: NS1 inh)
CC[C@H]1CC[C@H]2[C@@H]3CC=C4C[C@H](OC(C)=O)[C@@H](N)C[C@@]4(C)[C@H]3CC[C@@]12C	none (no result: Pf growth 48h, Pf growth 96h, Cycloheximide cs, Shiga inhibitor, Sm TGR inh)
COC(=O)c1cccc(NC(=O)Cc2ccsc2)c1	none
COc1ccc(NS(=O)(=O)c2ccc3[nH]c(=O)ccc3c2)cc1OC	none (no result: Pf growth 48h, Pf growth 96h, Cycloheximide cs, NS1 inh, Shiga inhibitor)
Cc1cnc(C(=O)Nc2nnc(C)s2)cn1	none
Cc1ccc(-n2nnnc2SCn2nnc3ccccc3c2=O)cc1	Cycloheximide cs 62, Shiga inhibitor 95 (no result: Pf growth 96h)
Cc1ccc(CNC(=O)C2CCN(c3ncnc4c3nc3n4CCCCC3)CC2)cc1	none (no result: Pf growth 48h, Pf growth 96h, Cycloheximide cs, NS1 inh, Shiga inhibitor)
CCS(=O)(=O)Nc1ccc(C(=O)CC2(O)C(=O)Nc3ccccc32)cc1 (configuration not stated)	none
Cc1cc(CC(=O)O)c(C)n1-c1ccc(Cl)cc1	Pf growth 48h inconclusive, Pf growth 96h 11µM (no result: Cycloheximide cs, NS1 inh, Shiga inhibitor, Sm TGR inh)
CC1CCN(S(=O)(=O)c2ccc3c(c2)CC(C)N3C(=O)C2CCC2)CC1 (configuration not stated)	none
CCOC(=O)c1c(NC(C)=O)sc2c(O)c(CN3CCN(CC)CC3)ccc12	Pf growth 48h 10µM
O=C1c2cccc3cccc(c23)C(=O)N1/N=C/c1ccc(O)cc1O	none
Cc1ccccc1Cn1nc(C)c(NC(=O)/C=C/c2cnn(C)c2C)c1C	Pf growth 48h inconclusive, Pf growth 96h inconclusive
CCOC(=O)Cc1sc(N)nc1C	none

Screening results as filed in PubChem.
